This is a sample that favours compounds with a hit; in the whole collection about 10% have one here.
Six1-Eya2 inh: blocks human Six1 binding to Eya2 | Q15475+O00167 | AlphaScreen GST-Six1/His-Eya2 binding, biochemical; active compounds read low | activity change, % (concentration not given with the values) | hit rate 0.56% among 360,000; in the data active means activity change below about -65%; inconclusive means mostly about -30% to -63%
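Homogeneous AlphaScreen proximity assay pairing GST-Six1 with His-tagged Eya2 (added as 5X mix: 250 nM and 500 nM) in 50 mM Tris pH 8.0, 300 mM NaCl, 1 mM TCEP. Glutathione donor and nickel acceptor beads; 1 h, 37 °C, dark.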
G9a block: G9a (human) methyltransferase inhibition. G9a H3K9 monomethylation, AlphaScreen, 2 h. Potency, µM (doses to about 102 µM), most hits filed as inhibitors. hit rate 8.8% among 350,000. Q96KQ7; further: nearly all actives have a fitted effect of over 75% in size
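G9a (20 nM) preincubated 15 min RT with compounds, then 500 nM biotinylated H3K9 peptide and 20 uM SAM added; 2 h RT reaction. Monomethyl-H3K9 product detected by AlphaScreen with anti-H3K9me1 antibody, streptavidin donor and anti-rabbit IgG acceptor beads.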
CtBP-E1A blk: blocks the CtBP interaction with E1A; AlphaScreen GST-E1A/His-CtBP binding, 1536-well; active compounds read low; activity change, % (no concentration beside the values); hit rate 0.49% among 340,000; in the data active means activity change below about -65%; inconclusive means mostly about -30% to -63%
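Steps: dispense buffer (Tris pH 8.0, NaCl 300 mM, TCEP 1 mM, BSA, Tween 20); add 5X protein mix (GST-E1A, His-CtBP, 125 nM each); pin 23 nL compound; 2 h at 37 °C, dark; add 5X beads (50 ug/mL); 1 h; read.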
HP1b binding inh: inhibitors of HP1-beta chromodomain binding to methylated histone tails | Potency, µM (titrated, usually from 114 µM), usual class: inhibitors | P83916 | AlphaScreen HP1-beta / biotin-H3K9me3 peptide binding | hit rate 0.56% among 390,000; further: nearly all actives have a fitted effect of over 70% in size
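Compound inhibition of the preformed complex between 50 nM HP1-beta and 50 nM biotinylated H3K9me3 peptide was read by AlphaScreen. Buffer was PBS pH 7.4 with 0.01% Tween-20. Incubations ran 30 min at room temperature, with 10 ug/mL donor/acceptor beads.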
JMJD2A Tudor inh: inhibitors of human JMJD2A Tudor domain; Potency, µM (top dose mostly 114 µM), usual class: inhibitors; O75164; hit rate 4.4% among 390,000; AlphaScreen JMJD2A-Tudor / H3K4me3 peptide binding; further: nearly all actives have a fitted effect of over 50% in size
Target sequence (O75164 whole entry, looked up, the tested form may be a part): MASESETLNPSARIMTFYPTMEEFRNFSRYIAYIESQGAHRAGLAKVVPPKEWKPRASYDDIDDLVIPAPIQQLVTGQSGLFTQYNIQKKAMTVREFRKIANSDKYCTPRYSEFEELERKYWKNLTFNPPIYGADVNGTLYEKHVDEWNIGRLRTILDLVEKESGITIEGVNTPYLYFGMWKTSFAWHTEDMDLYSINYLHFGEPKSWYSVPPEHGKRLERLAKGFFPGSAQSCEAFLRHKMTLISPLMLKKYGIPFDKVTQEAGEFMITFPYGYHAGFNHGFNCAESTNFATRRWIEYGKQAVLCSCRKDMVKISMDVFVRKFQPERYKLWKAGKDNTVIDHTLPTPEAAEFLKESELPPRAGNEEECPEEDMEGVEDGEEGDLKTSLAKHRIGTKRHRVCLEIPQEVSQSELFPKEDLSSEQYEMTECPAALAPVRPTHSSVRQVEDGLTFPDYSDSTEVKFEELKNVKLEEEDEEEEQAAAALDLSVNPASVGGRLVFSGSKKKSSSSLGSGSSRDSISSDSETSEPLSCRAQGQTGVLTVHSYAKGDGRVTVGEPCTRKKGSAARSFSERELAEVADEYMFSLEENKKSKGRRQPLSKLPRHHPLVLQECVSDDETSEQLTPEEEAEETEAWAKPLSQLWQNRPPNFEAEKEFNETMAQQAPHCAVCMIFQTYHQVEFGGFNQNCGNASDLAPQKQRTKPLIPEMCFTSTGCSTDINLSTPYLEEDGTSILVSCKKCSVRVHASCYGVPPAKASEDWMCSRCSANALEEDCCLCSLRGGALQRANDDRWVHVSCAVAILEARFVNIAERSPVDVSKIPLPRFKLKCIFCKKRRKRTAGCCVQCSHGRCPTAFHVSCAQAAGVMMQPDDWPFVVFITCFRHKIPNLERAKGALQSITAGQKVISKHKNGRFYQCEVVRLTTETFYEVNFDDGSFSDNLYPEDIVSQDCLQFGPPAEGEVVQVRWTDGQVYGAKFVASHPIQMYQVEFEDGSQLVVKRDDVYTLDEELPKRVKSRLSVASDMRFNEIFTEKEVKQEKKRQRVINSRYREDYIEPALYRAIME
BAZ2B inh: inhibitors of human BAZ2B bromodomain; AlphaScreen BAZ2B-H3K14Ac peptide displacement; AID 504333; hit rate 4.4% among 360,000; Q9UIF8; Potency, µM (titrated, usually from 114 µM), most hits filed as inhibitors; further: nearly all actives have a fitted effect of over 60% in size
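AlphaScreen displacement: compounds (up to 110uM) incubated 30 min at room temperature with a preformed 50 nM BAZ2B/50 nM biotinylated H3K14Ac peptide complex in PBS pH 7.4 with Tween-20. Donor and acceptor beads at 10 ug/mL final added, 20 min light-protected before reading.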
A number is an active result; [ ] = dose if it differs, or a comment. Unless noted, the call rests on the fitted dose curve; in most records, active means well fitted inhibition curve with a large enough effect; inconclusive means small, poorly fitted or top-dose-only effect; inactive means no such curve, though single readings can be large or run the other way.

O=C(/C=C\c1ccccc1)NC1CC(=O)N(c2ccccc2)C1 (centres undefined) was read as G9a block inactive, HP1b binding inh inactive, JMJD2A Tudor inh inactive and BAZ2B inh inactive.
`CC(C)C(=O)O/N=C(\N)c1ccccn1` gave Six1-Eya2 inh inactive, G9a block inactive, CtBP-E1A blk inactive, HP1b binding inh inactive, JMJD2A Tudor inh inactive and BAZ2B inh inactive.
For O=S(=O)(c1cccc(O)c1)N1CCN(S(=O)(=O)c2c(F)cccc2F)CC1 the results were JMJD2A Tudor inh inactive.
For Brc1ccc(CSc2nnc(-c3ccccn3)n2Cc2ccco2)cc1 the results were Six1-Eya2 inh inactive, G9a block 50µM, CtBP-E1A blk inactive, HP1b binding inh inactive, JMJD2A Tudor inh inactive and BAZ2B inh inconclusive.
For COc1ccc(CCNC(=O)CCCc2nnc3n(C)c(=O)c4sccc4n23)cc1OC the results were Six1-Eya2 inh inactive, G9a block 22.4µM, CtBP-E1A blk inactive, HP1b binding inh inactive, JMJD2A Tudor inh inactive and BAZ2B inh inconclusive.
For O=C(CN1C(=O)COc2ccc(S(=O)(=O)N3CCCC3)cc21)N1CCN(c2ccccc2)CC1 the results were G9a block inactive, HP1b binding inh inactive, JMJD2A Tudor inh inactive and BAZ2B inh inactive.
For CCOc1cc(C(=S)N2CCOCC2)ccc1OC(=O)c1cccc(C)c1 the results were Six1-Eya2 inh inactive, G9a block inconclusive, HP1b binding inh inactive, JMJD2A Tudor inh inconclusive and BAZ2B inh inactive.
Screening Cc1ccccc1OCC(=O)Nc1cc(-c2cccc(Br)c2)nn1-c1ccccc1 returned G9a block inactive, HP1b binding inh inactive, JMJD2A Tudor inh inactive and BAZ2B inh inactive.
Screening COc1ccc(CCN2C(=O)c3cccnc3C2=O)cc1OC returned Six1-Eya2 inh inactive, G9a block inactive, CtBP-E1A blk inactive, HP1b binding inh inactive, JMJD2A Tudor inh inactive and BAZ2B inh 79.4µM.
O=C(CNC(=O)c1ccccc1F)NCCCN1CCCC1=O was read as Six1-Eya2 inh inactive, G9a block inactive, CtBP-E1A blk inactive, HP1b binding inh inactive, JMJD2A Tudor inh inactive and BAZ2B inh inactive.
Screening COc1ccc(/C=C/C(=O)c2ccccc2O)cc1 returned Six1-Eya2 inh inactive, G9a block 44.7µM, CtBP-E1A blk inactive, HP1b binding inh inactive, JMJD2A Tudor inh 63.1µM and BAZ2B inh inconclusive.
Screening CCOC(=O)C1=C(C)N(c2ccccc2)C(=O)/C1=C\c1ccc(O)c(OC)c1 returned Six1-Eya2 inh inactive, G9a block 3.2µM, CtBP-E1A blk inactive, HP1b binding inh inconclusive, JMJD2A Tudor inh 5µM and BAZ2B inh inconclusive.
`CC(=O)Oc1c(S(=O)(=O)c2ccc(C)cc2)c(C)nn1-c1ccccc1` gave Six1-Eya2 inh inactive, G9a block 11µM, CtBP-E1A blk inactive, HP1b binding inh inactive, JMJD2A Tudor inh inactive and BAZ2B inh inactive.
`CCN(CC)c1ccc(C(=O)NCc2ccc3c(c2)CCN3C(C)=O)cc1` gave G9a block inactive, HP1b binding inh inactive, JMJD2A Tudor inh inactive and BAZ2B inh inactive.
COc1cccc(N=Nc2c(N)[nH]n3c(=O)c4c(nc23)CCCC4)c1 was read as Six1-Eya2 inh -71, G9a block inconclusive, CtBP-E1A blk inactive, HP1b binding inh inactive, JMJD2A Tudor inh inactive and BAZ2B inh inactive.
`COc1cc(Cl)c(C)cc1NC(=O)c1cccc(OC)c1OC` gave Six1-Eya2 inh inactive, G9a block inactive, CtBP-E1A blk inactive, HP1b binding inh inactive, JMJD2A Tudor inh inactive and BAZ2B inh inactive.
For COc1ccc(N(C(=O)c2cccnc2)S(=O)(=O)c2cccc([N+](=O)[O-])c2)cc1 the results were Six1-Eya2 inh inactive, G9a block inactive[12.7 µM], CtBP-E1A blk inactive, HP1b binding inh inactive, JMJD2A Tudor inh inconclusive and BAZ2B inh inactive.
Cc1c(NC(=O)Nc2ccc(Cl)c(C(F)(F)F)c2)c(=O)n(-c2ccccc2)n1C was read as G9a block inactive, HP1b binding inh inactive, JMJD2A Tudor inh inactive and BAZ2B inh inactive.
For COc1ccccc1N1CCN(/N=C/c2ccc([N+](=O)[O-])cc2)CC1 the results were Six1-Eya2 inh inactive, G9a block 18µM, CtBP-E1A blk inactive, HP1b binding inh inconclusive, JMJD2A Tudor inh 28µM and BAZ2B inh 18µM.
CSc1cccc(NC(=S)N2CCC(N(C)C3CCCCC3C)CC2)c1 (centres undefined) was read as Six1-Eya2 inh inactive, G9a block 50.1µM, CtBP-E1A blk inactive, HP1b binding inh inactive, JMJD2A Tudor inh inactive and BAZ2B inh inconclusive.
CCOC(=O)CSC1=C(C#N)C(=O)NC2(CCCCC2)S1 was read as Six1-Eya2 inh inactive, G9a block 31.6µM, CtBP-E1A blk inactive, HP1b binding inh 70.8µM, JMJD2A Tudor inh 44.7µM and BAZ2B inh 12.6µM.
Screening Cc1cnc(C(=O)Nc2nnc(C(C)C)s2)cn1 returned Six1-Eya2 inh inconclusive, G9a block 1µM, CtBP-E1A blk inconclusive, HP1b binding inh inactive, JMJD2A Tudor inh 0.28µM and BAZ2B inh 50µM.
`O=C(CCS(=O)(=O)Cc1ccccc1)N1CCN(Cc2ccccc2)CC1` gave Six1-Eya2 inh inactive, G9a block 50.1µM, CtBP-E1A blk inactive, HP1b binding inh inactive, JMJD2A Tudor inh inactive and BAZ2B inh inactive.
For CCCOc1ccccc1/C=C(\C#N)C(=O)Nc1cccc(C)n1 the results were Six1-Eya2 inh inactive, G9a block 20µM, CtBP-E1A blk inactive, HP1b binding inh inactive, JMJD2A Tudor inh inactive and BAZ2B inh inactive.
Screening Cc1ccc(N(CC(=O)Nc2ccc(Br)c(C)c2)S(=O)(=O)c2cccs2)cc1 returned G9a block inactive, HP1b binding inh inactive and JMJD2A Tudor inh inactive.
For Cc1ccccc1C(=O)NCC(=O)NNC(=S)NC(=O)c1ccccc1 the results were Six1-Eya2 inh inactive, G9a block 1.1µM, CtBP-E1A blk inactive, HP1b binding inh inactive, JMJD2A Tudor inh inactive and BAZ2B inh inactive.
For Cc1cc(=O)[nH]c(N/N=C2/CCCC/C2=C\c2ccccc2)n1 the results were Six1-Eya2 inh inactive, G9a block 45µM, CtBP-E1A blk inactive, HP1b binding inh inactive, JMJD2A Tudor inh inactive[11.4 µM] and BAZ2B inh inactive.
For CCCCNc1oc(-c2ccc(COc3ccccc3C)o2)nc1C#N the results were G9a block inconclusive, HP1b binding inh inactive, JMJD2A Tudor inh inactive and BAZ2B inh inactive.
For CC1CCC(C(C)C)C(OC(=O)CSc2nccc(=O)[nH]2)C1 (centres undefined) the results were Six1-Eya2 inh inactive, G9a block inactive, CtBP-E1A blk inactive, HP1b binding inh inactive, JMJD2A Tudor inh inactive and BAZ2B inh inactive.

Source: PubChem BioAssay (National Center for Advancing Translational Sciences (NCATS))
